This is an account of results in PubChem BioAssay (EPA / NIEHS).

Calls of active or inactive are those of the source. The calls were made as follows: active = hit-call score of the fitted dose curve at least 0.9, where 1 is the maximum; inactive = score below 0.9.

The experiment can be described thus: ATG_MRE_CIS: Attagene CIS-FACTORIAL HepG2 Assay for human Metal Responsive Element (MRE) (AID 2282954). The conditions noted are these: HepG2 MRE cis-reporter transcription, Attagene multiplex; actives raise or lower the signal. The procedure:
ATG_CIS is a cell-based, multiplexed-readout assay that uses HepG2, a human liver cell line, with measurements taken at 24 hours after chemical dosing in a 24-well plate.ATG_MRE_CIS is one of 52 assay component(s) measured or calculated from the ATG_CIS assay. It is designed to make measurements of mRNA induction, a form of inducible reporter, as detected with fluorescence intensity signals by Reverse transcription polymerase chain reaction (RT-PCR) and Capillary electrophoresis technology.Data from the assay component ATG_MRE_CIS was analyzed into 1 assay endpoint. This assay endpoint, ATG_MRE_CIS, was analyzed with bidirectional fitting relative to DMSO as the negative control and baseline of activity. Using a type of inducible reporter, measures of mRNA for gain or loss-of-signal activity can be used to understand the reporter gene at the transcription factor-level as they relate to the gene MTF1. Furthermore, this assay endpoint can be referred to as a primary readout, because this assay has produced multiple assay endpoints where this one serves a reporter gene function. To generalize the intended target to other relatable targets, this assay endpoint is annotated to the dna binding intended target family, where the subfamily is zinc finger.
Human liver HepG2 cells are transiently transfected with multiple reporter transcription units (MRTUs) in 6-well plates using FuGene 6 reagent (Roche; 3 ml FuGene/1 mg DNA). The MRTU constructs are regulated by a cis-regulating element (promoter). […] A major difference between the CIS and TRANS system is that in CIS activities of endogenous TFs are measured, whereas the TRANS assay evaluates changes in activities of exogenous, chimeric NR-Gal4 proteins. […] At the end of 24 hour incubation, total RNA was isolated using TriZol reagent (Invitrogen). The isolated RNA is then reverse-transcribed using oligo(dT) primer and Mo-MLV reverse transcriptase (Invitrogen) with DNAse I (Ambion) treatment for 30 min. The one-tenth of the produced cDNA was amplified by PCR using Taq DNA polymerase (Invitrogen) and two reporter sequence-specific primers. The PCR products were fluorescently labeled by primer extension with 6-arboxyfluorescein (6-FAM) 5'-labeled reporter sequence-specific primer (2 min at 95 C, 20 s at 68 C and 10 min at 72 C) and these products were digested with 5U of HpaI (New England Biolabs) for 2h at 37 C. The fragments were purified using Qiaquick PCR columns (Qiagen), analyzed on an ABI 3130xL genetic analyzer (Applied Biosystems) with peak positions identified by using a set of X-rhodamine (ROX)-labeled MapMarker1000 molecular weight standards (BioVentures). The raw capillary electrophoresis data was processed using Attagraph software (Attagene).
On to `c1ccc(N=NNc2ccccc2)cc1`, for which the AC50 is 100 µM (active).

In the case of `COc1cccc(C=O)c1`, the result was inactive.

Consider `COc1ccc(C=O)cc1OC`, for which the compound was called inactive.

As to `C[C@@H](Oc1ccc(Cl)cc1Cl)C(=O)O`, the call was inactive.

Consider `COP(=O)(OC)OC`, for which the compound was classed as inactive.

In the case of `O=C(NCO)NCO`, the call was inactive.

For the compound `Fc1ccc(C2(Cn3cncn3)OC2c2ccccc2Cl)cc1` (stereo not given), the outcome was inactive.

Take `c1cc[c]([Hg][c]2ccccc2)cc1`: the AC50 is 14.4 µM (active).

In the case of `CCOP(=S)(OCC)Oc1ccc(S(C)=O)cc1` (stereo not given), the outcome was inactive.

As to `Nc1ccc(Cl)cc1C(=O)c1ccccc1`, the AC50 is 25.6 µM (active).

Take `CCOP(=S)(OCC)SCCS(=O)(=O)CC`: the result was inactive.

Turning to `CNC(=O)O/N=C/C(C)(C)S(C)=O` (stereo not given), the compound was classed as inactive.

`Cn1sc(Cl)cc1=O`: the call was inactive.

With `CN(CCCC(=O)c1cccnc1)N=O`, the result was inactive.

Regarding `ClC(Cl)=C(Cl)C(Cl)=C(Cl)Cl`, the AC50 was 152 µM (active).

In the case of `CC(C)CCCCCCOC(=O)c1ccccc1C(=O)OCCCCCCC(C)C`, the compound was classed as inactive.

In the case of `CCC(=O)C(CC(C)N(C)C)(c1ccccc1)c1ccccc1` (stereo not given), the compound was classed as inactive.

As for `NNC(=S)NN`, the compound was called inactive.

`CCOP(=O)(CN(CCO)CCO)OCC`: the outcome was inactive.

With `BrCCBr`, the compound was called inactive.

As to `O=[N+]([O-])c1ccc2c3c(cccc13)CC2`, the compound was called inactive.

For `CCC[CH2][Sn]([CH2]CCC)([CH2]CCC)[O]C(=O)c1ccccc1`, the call was inactive.

On to `Nc1ncc([N+](=O)[O-])s1`, for which the outcome was inactive.

For the compound `C=C(C)C#N`, the result was inactive.

Turning to `ClCC(Cl)CCl`, the compound was called inactive.

In the case of `Clc1nc(Cl)nc(Cl)n1`, the compound was called inactive.

For the compound `COC(=O)c1sccc1S(=O)(=O)NC(=O)Nc1nc(C)nc(OC)n1`, the outcome was inactive.

As for `O=[N+]([O-])c1ccc(O)c([N+](=O)[O-])c1`, the compound was called inactive.

For `CCOP(OCC)OCC`, the outcome was inactive.

`Cc1ccc2ccccc2c1C`: the compound was called inactive.

For the compound `ClC1=C(Cl)[C@]2(Cl)[C@@H]3[C@@H](Cl)[C@@H](Cl)C[C@@H]3[C@@]1(Cl)C2(Cl)Cl`, the outcome was inactive.

Take `CCOP(=S)(OCC)Oc1nc(Cl)c(Cl)cc1Cl`: the AC50 was 100 µM (active).

Consider `CC1CN1P(=O)(N1CC1C)N1CC1C` (stereo not given), for which the result was inactive.

In the case of `CCC1(c2ccc(N)cc2)CCC(=O)NC1=O` (stereo not given), the compound was called inactive.

As for `COP(=O)(OC)O/C(=C\Cl)c1cc(Cl)c(Cl)cc1Cl`, the AC50 was 100 µM (active).

On to `Oc1ccc(-c2ccccc2)cc1`, for which the AC50 was 149 µM (active).

In the case of `CCC(=O)c1ccccc1`, the compound was called inactive.

Take `N#CCc1ccc(Cl)cc1`: the call was inactive.

Turning to `Cc1ccccc1N`, the call was inactive.

For `O=C(c1ccccc1)C(Cl)Cl`, the AC50 is 26.7 µM (active).
